# Measured values taken from PubChem BioAssay (NCI).
# This is part of a sample that, as a whole, favours compounds with a hit. Of some 83,000 tested, about 20% had one in any assay.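 Treatment: one concentration, 48 hours, 96-well format. Scoring: percent growth, with anything below 10 considered active.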 A number with no mark means an inactive call. Activity calls are given as the source filed them.
# Tested on: TK-10 renal
# Experiment: NCI-60 one-dose screen, 48 h (100 = growth as untreated, 0 = no growth, -100 = all killed)
# Conditions: 10 µM unless noted
# Procedure: Growth inhibition of the TK-10 human tumor cell line is measured as a screen for anti-cancer activity. Cells are grown in 96 well plates and exposed to the test compound for 48 hours. Compounds are tested at a single concentration, which is 10^-5 M for most compounds. The reported endpoint is percent growth (GI% or GIPRCNT), where numbers from 0 - 100% represent growth inhibition, and numbers from -100% - 0 represent cell death. For example, a value of 40 represents 60% growth inhibition. A value of 0 means no net growth occurred over the course of the experiment. A value of -40 indicates 40% of cells at the beginning of the experiment died by the end of the experiment. A value of -100 means all cells are dead at the end of the experiment.
# NCI-60 Human Tumor Cell Lines Screen was performed using the standard one-dose NCI protocol, which is described in more detail at https://dtp.cancer.gov/discovery_development/nci-60/default.htm.
# Compounds with GIPRCNT values below 10 were considered active. Activity score was based on GIPRCNT using the following formula: […]
# Score is 0 for GIPRCNT values of 100 or above, 50 for GIPRCNT values of 0, and 100 for GIPRCNT values of -100.
row,Structure (SMILES),growth
1,O=C(NNC(=O)c1ccc(NC(=O)c2ccccn2)cc1)Nc1ccc([N+](=O)[O-])cc1,101%
2,COc1cc(-c2nccc3[nH]c(-c4ccc5cc[nH]c5c4)nc23)cc(OC)c1OC,10.7%
3,COc1ccc(/C=C/C(=O)c2ccc(Nc3ccnc4cc(Cl)ccc34)cc2)cc1,141%
4,O=C1c2ccccc2-c2c1c1c(=O)[nH]c3ccccc3c1n2Cc1ccccc1,75.7%
5,NC(=O)c1cccc(-n2ccc3cc(NC(=O)c4ccc(N5CCOCC5)c(C(F)(F)F)c4)ccc32)n1,86.9%
6,COc1ccccc1NC(=O)N=Nc1c(O)[nH]c2ccccc12,118%
7,Clc1ccc(/C=N\N=C\c2ccc(Cl)c(Cl)c2)cc1Cl,97.5%
8,CC(=O)Oc1ccc(C)cc1C,102%
9,Cc1ccc(NC(=O)Cn2cc(CN3CCN(c4ccnc5cc(Cl)ccc45)CC3)nn2)cc1,95.4%
10,CC(C)COc1nc2c(c(=O)n(C)c(=O)n2C)n1C,105%
11,COC(=O)c1c2c(c(C)[n+]([O-])c1C)C(=O)C(NCc1cccc(OC)c1)=CC2=O,104%
12,O=C(/C=C/c1cccs1)Nc1ncc(Cc2ccccc2F)s1,49.6%
13,O=c1c2cnn(-c3ccccc3)c2n2c(CN3CCOCC3)nnc2n1-c1ccccc1,71.4%
14,CCn1cc(C(=O)NNC(=S)Nc2ccc(C)cc2)c(=O)c2ccc(C)nc21,100%
15,O=C(O)c1cn(C2CC2)c2cc(N3CCN(C(=O)N(c4ccccc4)c4nc(-c5ccccc5)cs4)CC3)c(F)cc2c1=O,38.3%
16,CSc1oc(C)nc1[P+](c1ccccc1)(c1ccccc1)c1ccccc1,88.2%
17,COc1cc2ncnc(Nc3ccc(F)c(Cl)c3)c2cc1OCC(=O)N1CCN(c2ccccc2)CC1,42.4%
18,CCc1ccccc1-n1c(-c2ccc(OC)cc2)cc(-c2ccc(OC)cc2)c(C#N)c1=O,97.2%
19,COC(=O)CC[C@@H]1O[C@@H](c2cccc(C(F)(F)F)c2)[C@@H](O)[C@H]1O,98.9%
20,NC(=O)c1c(NC(=O)c2ccc3ccccc3c2)sc2c1CCC(=O)C2,95.7%

row,Structure (SMILES),growth
1,Fc1cc2c(cc1Cl)N(c1ncnc3ccc(-c4ccc5n[nH]nc5c4)cc13)CC2,46%
2,CC(=O)N1N=C(c2ccc(C(F)(F)F)c(F)c2)CC1c1[nH]c(C)c(C(=O)NCC(F)(F)F)c1C (stereo not given),68.5%
3,N#Cc1nc(-c2ccc(F)cc2)oc1S(=O)(=O)N1CCCCC1,-69.8% (active)
4,COCCOc1cc2ncnc(N3CCN(c4cc(S(C)(=O)=O)c(C)cc4Cl)CC3)c2cc1OCCOC,104%
5,COc1ccc(-c2nn(-c3cccc(Cl)c3)cc2-c2cc(-c3ccc(Br)cc3)nc(N)n2)cc1,104%
6,C=C1C(=O)O[C@H]2[C@H]1CC/C(COC(=O)C(=O)c1cn(C)c3ccc(Cl)cc13)=C\CC[C@@]1(C)O[C@@H]21,-91.1% (active)
7,COC(=O)c1nc(-c2ccccc2)oc1S(=O)(=O)Cc1ccccc1,5.41% (active)
8,Nc1[nH]n2cc(-c3ccccc3)nc2c1N=Nc1ccc(S(N)(=O)=O)cc1,48.4%
9,CCCC/C(CC)=N\NS(=O)(=O)c1ccc([N+](=O)[O-])cc1,93.4%
10,Cc1c2cnccc2c(C)c2c1c1cc(C#N)ccc1n2C,-13% (active)
11,CCCCNC(=O)CC1=C(C)/C(=C/c2[nH]c(-c3ccc[nH]3)cc2OC)N=C1C,33.5%
12,COc1ccc(C2=C(Br)C(=O)c3nc(C)ccc3C2=O)cc1,71.7%
13,COc1cc(-c2nc3sccn3c2-c2ccnc(NCCNS(=O)(=O)c3ccccc3)n2)ccc1F,57%
14,O=C(Nc1cccc(Cl)c1)Nc1cccc(Cn2c(=O)[nH]c3ccc(Oc4ncccn4)cc3c2=O)c1,68.9%
15,Nc1ncnc2c1N=C(c1ccc(Br)cc1)CC(c1cccc(Nc3ccnc4cc(C(F)(F)F)ccc34)c1)N2 (stereo not given),102%
16,Cc1c(-c2ccc(O)cc2)n(Cc2ccc(OCCN3CCCCCC3)cc2)c2ccc(O)cc12,78%
17,Cc1ccc2c(n1)C(=O)C(Br)=C(CC(C)C)C2=O,115%
18,N#Cc1c(-c2ccc(Cl)cc2)c(C#N)c2c(C#N)c(N)nn2c1N,83.8%
19,Cc1cc(=O)n(C(=O)Nc2ccccc2Cl)c2cc(O)ccc12,101%
20,CN(C)S(=O)(=O)c1cccc(C(=O)Nc2nc(-c3ccc(F)c(F)c3)cs2)c1,81.2%
